Experimental data reported in PubChem BioAssay AID588403 (Broad Institute, 2011).
Active and inactive are the calls of the source.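 How the source made its calls: active means dose-dependent signal loss with a fitted half-maximal concentration at or below 35 µM; inconclusive means flat fit with 30 to 70% signal loss, or poor fit; inactive means the rest.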

Experiment: DiI-HDL fluorescence quenchers, cell-free, dose response, artefact control for SR-BI HDL uptake inhibitor project, biochemical, powder samples, plate reader fluorescence (AID 588403)
Conditions: cell-free DiI-HDL fluorescence quenching counter-screen, 30 min; series mostly up to 35 µM

Compound | outcome
COc1ccc(-c2nnn(CC(=O)N(C3CCCCC3)C(C)C(=O)NC3CCCC3)n2)cc1OC (stereo not given) | inactive
CCC(=O)N1CCc2cc(-c3csc(NC(=O)c4cc(OC)cc(OC)c4)n3)ccc21 | inactive
O=C(CN(C(=O)Cn1nnc(-c2ccc3c(c2)OCO3)n1)C1CCCCC1)NC1CCCC1 | inactive
CCCCCCC1CCC/C1=N\NC(N)=S (stereo not given) | inactive
CCC(=O)N1CCc2cc(-c3cnc(NC(C)=O)[nH]3)ccc21 | inactive
CC(C(=O)NC1CCCC1)N(C(=O)Cn1nnc(-c2ccccc2Cl)n1)C1CCCCC1 (stereo not given) | inactive
C[C@@H]1CN([C@H](C)CO)C(=O)c2cc(NC(=O)Cc3cn(C)c4ccccc34)ccc2O[C@H]1CN(C)S(=O)(=O)c1ccc(Cl)cc1 | inactive
COC(=O)N1CCc2cc(-c3csc(NC(=O)c4ccco4)n3)ccc21 | inactive
CC(C(=O)NC1CCCC1)N(C(=O)Cn1nnc(-c2ccc3c(c2)OCO3)n1)C1CCCCC1 (stereo not given) | inactive
CC(C(=O)NC1CCCC1)N(C(=O)Cn1nnc(-c2ccc(F)cc2)n1)C1CCCCC1 (stereo not given) | inactive
CCC(=O)N1CCc2cc(-c3coc(NC(=O)c4ccco4)n3)ccc21 | inactive
COc1ccc(-c2cc(CC(=O)N(C3CCCCC3)C(C)C(=O)NC3CCCC3)no2)cc1OC (stereo not given) | inactive
CCC(=O)N1CCc2cc(-c3csc(NC(=O)c4ccc(F)c(OC)c4)n3)ccc21 | inactive
CC(C(=O)NC1CCCC1)N(C(=O)Cn1nnc(-c2cccc(F)c2)n1)C1CCCCC1 (stereo not given) | inactive
CCC(=O)N1CCc2cc(-c3csc(NC(=O)c4cccc(OC)n4)n3)ccc21 | inactive
COc1ccc(-c2nnn(CC(=O)N(CC(=O)NC3CCCC3)C3CCCCC3)n2)cc1OC | inactive
CCC(=O)N1CCc2cc(-c3csc(NC(=O)c4cccc(OC)c4)n3)ccc21 | inactive
CS(=O)(=O)N1CCc2cc(-c3csc(NC(=O)c4ccco4)n3)ccc21 | inactive
COc1cccc(-c2nnn(CC(=O)N(C3CCCCC3)C(C)C(=O)NC3CCCC3)n2)c1 (stereo not given) | inactive
Cc1ccc(-c2nnn(CC(=O)N(C3CCCCC3)C(C)C(=O)NC3CCCC3)n2)cc1 (stereo not given) | inactive
CC(C)C(=O)N1CCc2cc(-c3csc(NC(=O)c4ccco4)n3)ccc21 | inactive
CCC(=O)N1CCc2cc(-c3coc(N)n3)ccc21 | inactive
O=C(Nc1nc(-c2ccc3c(c2)CCN3)cs1)c1ccco1 | inactive
CC(C(=O)NC1CCCC1)N(C(=O)Cn1nnc(-c2ccc(Cl)cc2)n1)C1CCCCC1 (stereo not given) | inactive
CCC(=O)N1CCc2cc(-c3csc(NC(=O)c4cccc(OC(F)(F)F)c4)n3)ccc21 | inactive
CCC(=O)N1CCc2cc(-c3cnc(NC(=O)c4ccco4)[nH]3)ccc21 | inactive
CCC(=O)N1CCc2cc(-c3csc(NC(=O)c4ccco4)n3)ccc21 | inactive
COc1ccccc1-c1nnn(CC(=O)N(C2CCCCC2)C(C)C(=O)NC2CCCC2)n1 (stereo not given) | inactive
CC(C(=O)NC1CCCC1)N(C(=O)Cn1nnc(-c2ccccc2F)n1)C1CCCCC1 (stereo not given) | inactive
O=C(Nc1nc(-c2ccc3c(c2)CCN3C(=O)C2CC2)cs1)c1ccco1 | inactive
